According to PubChem BioAssay (NCI):
About 79,000 compounds went through this panel and 15% of them were active in at least one assay; those are over-represented in the sample as a whole. Rule as the data show it: active = growth inhibition above about 70%; inactive = the rest.

How the values were obtained:
[1] = NCI Yeast Anticancer Drug Screen. Data for the rad50 strain (AID 155);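 also: 0% = growth of vehicle-only cultures of the same strain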; details: S. cerevisiae rad50 strain growth inhibition; at 50.0 µM; stronger effect = higher value
Outline: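 Readout: growth inhibition relative to vehicle-treated cultures. Compound exposure was carried out in a genetically defined yeast strain deficient in DNA damage repair.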

[2] = NCI Yeast Anticancer Drug Screen. Data for the mec2-1 strain (AID 157); details: S. cerevisiae mec2-1 strain, at 50.0 µM, stronger effect = higher value
Outline: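 Growth inhibition is read against vehicle-treated controls after compound exposure of the mec2-1 yeast strain, which is defective in DNA damage repair or cell cycle control.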

[3] = NCI Yeast Anticancer Drug Screen. Data for the sgs1 mgt1 strain (AID 161);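 also: 0% = growth of cultures given vehicle only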; details: S. cerevisiae sgs1 mgt1 strain, at 50.0 µM, stronger effect = higher value
Outline: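 Percent growth inhibition was derived by comparing compound-exposed mutant yeast with vehicle-exposed cultures. The strain carries alterations in DNA damage repair.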

[4] = NCI Yeast Anticancer Drug Screen. Data for the cln2 rad14 strain (AID 165);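 also: 0% = growth equal to vehicle treated cultures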; details: S. cerevisiae cln2 rad14 strain, at 50.0 µM, stronger effect = higher value
Outline: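 Growth inhibition, relative to vehicle-treated controls, is the read-out. The test organism is a yeast strain with defined genetic alterations, cln2 rad14.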

[5] = NCI Yeast Anticancer Drug Screen. Data for the bub3 strain (AID 167); details: S. cerevisiae bub3 mutant strain, at 50.0 µM, stronger effect = higher value
Outline: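 Readout: yeast growth inhibition, expressed relative to vehicle-only wells. The test organism is a mutant strain from a panel with lesions in DNA repair or checkpoint genes.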

[6] = NCI Yeast Anticancer Drug Screen. Data for the mlh1 rad18 strain (AID 175); details: S. cerevisiae mlh1 rad18 strain growth inhibition; at 50.0 µM; stronger effect = higher value
Outline: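 Cells of a genetically altered yeast strain, deficient in DNA damage repair, were treated with compound. Their growth was then compared with that of vehicle-treated cultures to give inhibition.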

Measured: growth inhibition

Cc1cccc(C)c1[S][Pb][S]c1c(C)cccc1C
inactive: [1] -0.6% | [2] -3.75% | [3] -7.9% | [4] -0.75% | [5] -2.05% | [6] -17.4%

CCOC(=O)C1C(=O)C(CN(CCCl)CCCl)C(=O)C(C(=O)OCC)C1c1cc(OC)c(OC)c(OC)c1 (centres undefined)
inactive: [1] 17.9% | [2] -8.05% | [3] 16.6% | [4] -27.9% | [5] 0% | [6] 30.9%

CCOP(=O)(OCC)C1CC(C(C)C)CC=C1C (centres undefined)
inactive: [1] 5.4% | [2] -8.95% | [3] -2.15% | [4] 1.25% | [5] 3.75% | [6] 15.1%

OCC12COCN1COC2
inactive: [1] 8.4% | [2] -15.9% | [3] -23.6% | [4] -14% | [5] -0.4% | [6] -31.9%

COC(=O)N/N=C(/CCN1CCCC1)CC(c1ccccc1)c1c(O)c2ccccc2oc1=O (centres undefined)
inactive: [1] 19.4% | [2] -4.45% | [3] 10% | [4] 9.2% | [5] 8.7% | [6] 14.9%

S=C(Nc1ccccc1)Nc1ccc(N(CCCl)CCCl)cc1
inactive: [1] 17.6% | [2] 0% | [3] 12.6% | [4] -40.8% | [5] 10.1% | [6] 21.7%

COc1ccc2c3c([nH]c2c1)C(C)N(C)CC3 (centres undefined)
inactive: [1] 16.4% | [2] 1.85% | [3] -10.7% | [4] -5.05% | [5] 43.4% | [6] -16.9%

C[N+](C)(C)NP(=O)(N[N+](C)(C)C)Oc1ccccc1
inactive: [1] 28.4% | [2] 15.2% | [3] -10.7% | [4] 20.8% | [5] 1.05% | [6] 28.1%

CC1CC2CCC1(CO)CN2 (centres undefined)
inactive: [1] -0.45% | [2] 2.3% | [3] 0.1% | [4] 4.65% | [5] 0.85% | [6] 3.9%
